In PubChem BioAssay AID1159580 (chemical genetic matrix, 2015):
Among all 5,500 compounds or so, about 2,000 (36%) were called active. Inconclusive results (about 18%) are left out. Cut-off read from the data, not from the text of the source: active = normalized growth mostly below about 0.91 (no sharp cut-off); inconclusive = no clear call, values can overlap the other calls; inactive = mostly above about 0.92. The list shows a part of the results.

Test: chemical genetic growth profiling, strain panel (AID 1159580);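 note: tested at 20 µM; growth read once vehicle control cultures reached saturation at 30 °C; 1 = growth at the plate median or of vehicle wells; lower values mean less growth of the strain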
Settings: growth OD

Measured: normalized growth

N[C@@H](C(=O)O)[C@@H](O)[C@H](O)[C@H](O)CO
inactive: S. cerevisiae deletion strains, locus YJR066W, strain TOR1, active compounds read low 0.985 | S. cerevisiae deletion strains, locus YJR075W, strain HOC1, active compounds read low 1.02 | S. cerevisiae deletion strains, locus YKL009W, strain mrt4, active compounds read low 1 | S. cerevisiae deletion strains, locus YKL068W, active compounds read low 1.01 | S. cerevisiae deletion strains, locus YKL085W, strain MDH1 (second series), active compounds read low 1.02 | S. cerevisiae deletion strains, locus YKL085W, strain MDH1, active compounds read low 1.02 | S. cerevisiae deletion strains, locus YKL160W, strain elf1, active compounds read low 1.03 | S. cerevisiae deletion strains, locus YKL190W, strain CNB1, active compounds read low 1.01 | S. cerevisiae deletion strains, locus YKR001C, strain vps1, active compounds read low 1.04 | S. cerevisiae deletion strains, locus YKR026C, strain gcn3, active compounds read low 1.04 | S. cerevisiae deletion strains, locus YKR091W, strain srl3, active compounds read low 1.02 | S. cerevisiae deletion strains, locus YLL001W, strain dnm1, active compounds read low 1.03 | S. cerevisiae deletion strains, locus YLL026W, active compounds read low 1.03 | S. cerevisiae deletion strains, locus YLL041C, strain sdh2, active compounds read low 1.02 | S. cerevisiae deletion strains, locus YLR027C, strain aat2, active compounds read low 1.02 | S. cerevisiae deletion strains, locus YLR039C, strain RIC1, active compounds read low 1.1 | S. cerevisiae deletion strains, locus YLR058C, strain SHM2, active compounds read low 1.01 | S. cerevisiae deletion strains, locus YLR102C, strain apc9, active compounds read low 1.01 | S. cerevisiae deletion strains, locus YLR113W, strain HOG1, active compounds read low 1.07 | S. cerevisiae deletion strains, locus YLR221C, strain rsa3, active compounds read low 1.03 | S. cerevisiae deletion strains, locus YLR258W, strain gsy2, active compounds read low 1.01 | S. cerevisiae deletion strains, locus YLR262C, strain YPT6 (second series), active compounds read low 1.06 | S. cerevisiae deletion strains, locus YLR262C, strain YPT6, active compounds read low 1.14 | S. cerevisiae deletion strains, locus YLR268W, strain sec22, active compounds read low 1.04 | S. cerevisiae deletion strains, locus YLR320W, strain mms22, active compounds read low 1.03 | S. cerevisiae deletion strains, locus YLR330W, strain CHS5, active compounds read low 1.01 | S. cerevisiae deletion strains, locus YLR342W, strain FKS1 (second series), active compounds read low 1.01 | S. cerevisiae deletion strains, locus YLR342W, strain FKS1, active compounds read low 1.03 | S. cerevisiae deletion strains, locus YLR357W, strain rsc2, active compounds read low 1.04 | S. cerevisiae deletion strains, locus YLR370C, strain arc18, active compounds read low 1.02 | S. cerevisiae deletion strains, locus YLR371W, strain rom2, active compounds read low 1.02 | S. cerevisiae deletion strains, locus YLR384C, strain iki3, active compounds read low 1.02 | S. cerevisiae deletion strains, locus YLR418C, strain cdc73, active compounds read low 1.01 | S. cerevisiae deletion strains, locus YML016C, strain PPZ1, active compounds read low 1.01 | S. cerevisiae deletion strains, locus YML032C, strain rad52, active compounds read low 0.989 | S. cerevisiae deletion strains, locus YML120C, strain ndi1, active compounds read low 1.03 | S. cerevisiae deletion strains, locus YML124C, strain tub3, active compounds read low 1.02 | S. cerevisiae deletion strains, locus YMR058W, strain fet3, active compounds read low 1.03 | S. cerevisiae deletion strains, locus YMR078C, strain ctf18, active compounds read low 1.03 | S. cerevisiae deletion strains, locus YMR125W, strain sto1, active compounds read low 1.02 | S. cerevisiae deletion strains, locus YMR129W, active compounds read low 1.03 | S. cerevisiae deletion strains, locus YMR205C, strain PFK2, active compounds read low 1.03 | S. cerevisiae deletion strains, locus YMR223W, strain ubp8, active compounds read low 1.01 | S. cerevisiae deletion strains, locus YMR231W, strain pep5, active compounds read low 1 | S. cerevisiae deletion strains, locus YMR307W, strain GAS1, active compounds read low 0.992 | S. cerevisiae deletion strains, locus YNL067W, strain RPL9B, active compounds read low 1.01 | S. cerevisiae deletion strains, locus YNL071W, strain lat1, active compounds read low 1.03 | S. cerevisiae deletion strains, locus YNL153C, strain GIM3, active compounds read low 1.01 | S. cerevisiae deletion strains, locus YNL183C, strain NPR1, active compounds read low 0.989 | S. cerevisiae deletion strains, locus YNL209W, strain ssb2, active compounds read low 1.02 | S. cerevisiae deletion strains, locus YNL233W, strain BNI4, active compounds read low 1.02 | S. cerevisiae deletion strains, locus YNL248C, strain rpa49, active compounds read low 1.04 | S. cerevisiae deletion strains, locus YNL250W, strain rad50, active compounds read low 1.03 | S. cerevisiae deletion strains, locus YNL271C, strain bni1, active compounds read low 1.03 | S. cerevisiae deletion strains, locus YNL298W, strain CLA4, active compounds read low 1.02 | S. cerevisiae deletion strains, locus YNL307C, strain MCK1, active compounds read low 1.02 | S. cerevisiae deletion strains, locus YNL322C, strain KRE1 (second series), active compounds read low 1.03 | S. cerevisiae deletion strains, locus YNR049C, strain mso1, active compounds read low 1.04 | S. cerevisiae deletion strains, locus YNR052C, strain pop2, active compounds read low 1.01 | S. cerevisiae deletion strains, locus YOL006C, strain TOP1, active compounds read low 1.06 | S. cerevisiae deletion strains, locus YOL012C, strain htz1 0.92 | S. cerevisiae deletion strains, locus YOL147C, strain pex11, active compounds read low 1.01 | S. cerevisiae deletion strains, locus YOR001W, strain rrp6, active compounds read low 1.05 | S. cerevisiae deletion strains, locus YOR061W, strain CKA2, active compounds read low 1.02 | S. cerevisiae deletion strains, locus YOR069W, strain VPS5, active compounds read low 1.01 | S. cerevisiae deletion strains, locus YOR070C, strain gyp1, active compounds read low 1.02 | S. cerevisiae deletion strains, locus YOR080W, strain dia2, active compounds read low 1.04 | S. cerevisiae deletion strains, locus YOR083W, strain WHI5, active compounds read low 1.02 | S. cerevisiae deletion strains, locus YOR106W, strain vam3, active compounds read low 1.07 | S. cerevisiae deletion strains, locus YOR136W, strain idh2, active compounds read low 1.02 | S. cerevisiae deletion strains, locus YOR144C, strain elg1, active compounds read low 1.01 | S. cerevisiae deletion strains, locus YOR184W, strain ser1, active compounds read low 1.03 | S. cerevisiae deletion strains, locus YOR231W, strain MKK1, active compounds read low 1.08 | S. cerevisiae deletion strains, locus YOR265W, strain rbl2, active compounds read low 1.02 | S. cerevisiae deletion strains, locus YOR270C, strain vph1, active compounds read low 1.12 | S. cerevisiae deletion strains, locus YOR290C, strain snf2, active compounds read low 1.02 | S. cerevisiae deletion strains, locus YOR316C, strain cot1, active compounds read low 1.02 | S. cerevisiae deletion strains, locus YPL051W, strain arl3, active compounds read low 1.02 | S. cerevisiae deletion strains, locus YPL055C, strain LGE1, active compounds read low 1.02 | S. cerevisiae deletion strains, locus YPL078C, strain atp4, active compounds read low 1.01 | S. cerevisiae deletion strains, locus YPL106C, strain sse1, active compounds read low 1.01 | S. cerevisiae deletion strains, locus YPL240C, strain hsp82, active compounds read low 1.02 | S. cerevisiae deletion strains, locus YPL256C, strain CLN2, active compounds read low 1.03 | S. cerevisiae deletion strains, locus YPR119W, strain clb2, active compounds read low 1.02 | S. cerevisiae deletion strains, locus YPR141C, strain kar3, active compounds read low 1.02 | S. cerevisiae deletion strains, locus YPR163C, strain tif3, active compounds read low 1.03 | S. cerevisiae deletion strains, locus YPR167C, strain met16, active compounds read low 1.02 | S. cerevisiae deletion strains, strain wtn01, active compounds read low 1.05 | S. cerevisiae strains, strain wild type, active compounds read low 1.01
